According to PubChem BioAssay (NCATS):
Records with an inconclusive call do not appear. The source made the active and inactive calls. Unless noted, the call rests on the fitted dose curve; in most records, active means well fitted curve in either direction with a large enough effect (not every such curve was filed as active); inconclusive means small, poorly fitted or top-dose-only effect, or another doubt; inactive means flat fitted curve, though single readings scatter. Residues, ends and D or L forms follow the SMILES beside them.

How the values were obtained:
[1] = biological target: Lysosomal acid glucosylceramidase (Homo sapiens) (UniProt P04062); experiment: Glucocerebrosidase-p2 (AID 348; in the data active means potency below about 10 µM; further: potency means the concentration at half of the fitted maximal effect); conditions: purified GBA, blue fluorogenic substrate, 40 min
Sequence of Lysosomal acid glucosylceramidase (Homo sapiens) (P04062 whole entry, looked up): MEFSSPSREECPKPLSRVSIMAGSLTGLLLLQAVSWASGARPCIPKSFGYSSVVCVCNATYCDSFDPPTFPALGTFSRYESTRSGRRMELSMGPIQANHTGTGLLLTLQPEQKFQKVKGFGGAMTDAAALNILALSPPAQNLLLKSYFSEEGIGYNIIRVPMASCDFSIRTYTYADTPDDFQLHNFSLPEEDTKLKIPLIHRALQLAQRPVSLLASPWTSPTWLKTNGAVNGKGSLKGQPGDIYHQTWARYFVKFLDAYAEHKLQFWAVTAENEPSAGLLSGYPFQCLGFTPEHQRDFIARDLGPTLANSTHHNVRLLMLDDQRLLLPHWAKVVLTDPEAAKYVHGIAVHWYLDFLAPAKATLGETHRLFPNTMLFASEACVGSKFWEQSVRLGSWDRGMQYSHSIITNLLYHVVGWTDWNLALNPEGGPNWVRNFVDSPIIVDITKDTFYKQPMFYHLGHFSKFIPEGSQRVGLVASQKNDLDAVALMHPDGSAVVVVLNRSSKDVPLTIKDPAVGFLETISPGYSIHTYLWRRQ
How it was run: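 Normal human glucocerebrosidase (0.2 nM) with blue fluorogenic substrate (80 uM final) in citrate/phosphate pH 5.9 with 10mM sodium taurocholate, 0.01% tween-20; 40 min RT, NaOH/glycine stop; fluorescence Ex 365/Em 440; AC50 from a titration from 0.6 nM upwards.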

[2] = AP1 Signaling Pathway (AID 357); conditions: ME-180 AP-1-bla reporter, EGF-induced, beta-lactamase ratio, 5 h; at 7.69 µM (top of the series) unless noted;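 further: ME-180 reporter cells stimulated with EGF at its EC50 level; on the % scale 0 is the no-effect control and ±100 the full control effect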
How it was run: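 Read-out was the 460nm/530nm emission ratio (excitation 405nm) after CCF4 loading for 2.5 hours at room temperature. Cells carried an AP-1-driven beta-lactamase reporter, were stimulated with EC50 EGF plus compound for 5 hours, and AC50 values came from titrations.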

[3] = biological target: Cytochrome P450 1A2 (Homo sapiens) (UniProt P05177); experiment: p450-cyp1a2 (AID 410; calls by dose curve; further: potency means the concentration at half of the fitted maximal effect;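 on activity change, negative = inhibition: -100% = full effect of reference inhibitor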); conditions: recombinant CYP1A2, luciferin-ME demethylation, luminescence; series mostly up to 11.4 µM
Sequence of Cytochrome P450 1A2 (Homo sapiens) (P05177 whole entry, looked up): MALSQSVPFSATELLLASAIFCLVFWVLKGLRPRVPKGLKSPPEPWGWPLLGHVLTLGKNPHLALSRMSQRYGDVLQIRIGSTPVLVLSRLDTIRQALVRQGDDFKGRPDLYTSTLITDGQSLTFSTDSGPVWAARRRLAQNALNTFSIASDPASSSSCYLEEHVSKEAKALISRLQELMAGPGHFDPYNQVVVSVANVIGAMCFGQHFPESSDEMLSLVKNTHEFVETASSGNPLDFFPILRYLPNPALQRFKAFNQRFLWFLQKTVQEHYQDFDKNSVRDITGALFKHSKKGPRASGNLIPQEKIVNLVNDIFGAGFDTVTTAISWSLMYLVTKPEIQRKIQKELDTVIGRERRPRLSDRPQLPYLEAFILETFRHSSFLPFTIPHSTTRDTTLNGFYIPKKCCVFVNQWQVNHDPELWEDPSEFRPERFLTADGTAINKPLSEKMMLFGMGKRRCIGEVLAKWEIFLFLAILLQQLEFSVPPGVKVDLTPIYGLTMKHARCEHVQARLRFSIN
How it was run: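 20nM CYP1A2, 100uM Luciferin-ME (=Km), 100mM KPO4; cpd 10 min RT; +NADPH regen, 60 min RT; stop/detect 20 min; luminescence. Normalized to furafylline 57 uM = full inhibition.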

[4] = NFAT Signaling Pathway (AID 444); conditions: Jurkat NFAT-bla M1, carbachol, beta-lactamase ratio, 5 h; at 7.69 µM (top of the series) unless noted;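 further: carbachol stimulus at about its EC50 of 1 µM final; on the % scale 0 is the no-effect control and ±100 the full control effect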
How it was run: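 Read-out: CCF4 FRET ratio (460 nm/530 nm) after 1 h RT dye loading, used for %activity and AC50 from titration series. Cells: Jurkat NFAT-β-lactamase/M1 line, treated with compound plus 1 uM carbachol for 5 h, 37 °C.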

[5] = Stat Signaling Pathway (AID 446); conditions: ME-180 (cervical carcinoma) SIE beta-lactamase reporter, IL-6 stimulated, 5 h; at 7.69 µM (top of the series) unless noted;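 further: ME-180 cervical cancer cells given 40 pM IL-6 alongside compound; SIE-controlled beta-lactamase reporter measured as 460/530 nm FRET emission ratio; on the % scale 0 is the no-effect control and ±100 the full control effect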
How it was run: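 Overnight-plated ME-180 cells bearing a STAT Inducible Element beta-lactamase reporter; 5 h co-exposure to compound and 40 pM IL-6; values normalized to 300 pM IL-6 and 125 nM JAK inhibitor controls.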

[6] = biological target: Glucocorticoid receptor (Homo sapiens) (UniProt P04150); experiment: GR-GFP Redistribution (AID 450;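 active means compounds whose dose series gives a full or clear partial fitted curve of increased nuclear translocation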; further: potency means the concentration at half of the fitted maximal effect); conditions: U2OS GR-GFP nuclear translocation, laser cytometry, 2 h
Sequence of Glucocorticoid receptor (Homo sapiens) (P04150 whole entry, looked up, the tested form may be a part): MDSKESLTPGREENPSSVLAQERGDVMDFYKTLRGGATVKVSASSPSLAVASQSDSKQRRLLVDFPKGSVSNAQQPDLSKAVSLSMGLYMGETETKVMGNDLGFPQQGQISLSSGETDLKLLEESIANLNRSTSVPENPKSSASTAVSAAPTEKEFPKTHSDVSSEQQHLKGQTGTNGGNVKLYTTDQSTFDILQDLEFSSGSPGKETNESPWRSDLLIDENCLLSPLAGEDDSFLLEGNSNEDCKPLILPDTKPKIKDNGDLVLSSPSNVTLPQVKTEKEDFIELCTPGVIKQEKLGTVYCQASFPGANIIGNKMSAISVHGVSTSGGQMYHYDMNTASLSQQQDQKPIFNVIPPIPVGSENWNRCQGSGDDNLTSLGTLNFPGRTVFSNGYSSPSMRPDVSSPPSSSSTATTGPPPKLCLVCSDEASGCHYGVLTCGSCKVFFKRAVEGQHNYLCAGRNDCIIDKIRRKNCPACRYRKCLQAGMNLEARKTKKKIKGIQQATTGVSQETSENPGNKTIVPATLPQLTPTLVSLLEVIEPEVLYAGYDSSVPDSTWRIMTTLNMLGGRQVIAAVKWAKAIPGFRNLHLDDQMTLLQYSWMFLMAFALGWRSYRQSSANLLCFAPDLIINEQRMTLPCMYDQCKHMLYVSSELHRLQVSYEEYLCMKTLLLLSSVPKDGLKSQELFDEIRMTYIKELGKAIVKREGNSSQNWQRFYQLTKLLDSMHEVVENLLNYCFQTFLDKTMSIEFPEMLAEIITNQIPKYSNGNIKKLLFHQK

[7] = biological target: Glucocorticoid receptor (Homo sapiens) (UniProt P04150); experiment: GR-EFC Redistribution (AID 451; calls by dose curve; further: potency means the concentration at half of the fitted maximal effect); conditions: CHO-K1 GR-EFC translocation, beta-gal luminescence, 2 h
How it was run: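 Translocation of GR-ED fusion to nuclear EA restores b-gal, read by luminescence after 1 h room-temperature detection. Engineered CHO-K1 biosensor cells, 1,000/well, exposed 2 h at 37 C to titrations up to 46 uM final.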

[8] = biological target: Mitogen-activated protein kinase 10 (Mus musculus) (UniProt Q61831); experiment: JNK3 AlphaScreen Assay (AID 530); conditions: JNK3 lysate, c-Jun phosphorylation; series mostly up to 11.4 µM;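 further: kinase came from lysate of stimulated human HepG2 cells; signal reports phosphorylation of biotinylated GST-cJun 1-79 at Ser73 with 10 µM ATP; on the % scale 0 is the no-effect control and ±100 the full control effect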
How it was run: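 Kinase buffer: 20 mM Tris-HCl pH 7.6, 10 mM MgCl2, 1 mM DTT, 0.1 mM Na3VO4, 0.01% Tween-20; ATP 10 uM. Substrate biotin-GST-cJun(1-79), enzyme from activated HepG2 lysates. Detection by Ser73 phospho-antibody AlphaScreen.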

[9] = biological target: 3',5'-cyclic-AMP phosphodiesterase 4B (Homo sapiens) (UniProt Q07343); experiment: qHTS Assay for Inhibitors of PDE-IV (AID 607; active means well fitted activation curve with a large enough effect in the main read-out, with a control signal flat, not every such curve was filed as active; further: % of control where 0% means no effect); conditions: HEK293 ACTOne CNG channel cells, membrane potential fluorescence; series mostly up to 22.9 µM
Sequence of 3',5'-cyclic-AMP phosphodiesterase 4B (Homo sapiens) (Q07343 whole entry, looked up): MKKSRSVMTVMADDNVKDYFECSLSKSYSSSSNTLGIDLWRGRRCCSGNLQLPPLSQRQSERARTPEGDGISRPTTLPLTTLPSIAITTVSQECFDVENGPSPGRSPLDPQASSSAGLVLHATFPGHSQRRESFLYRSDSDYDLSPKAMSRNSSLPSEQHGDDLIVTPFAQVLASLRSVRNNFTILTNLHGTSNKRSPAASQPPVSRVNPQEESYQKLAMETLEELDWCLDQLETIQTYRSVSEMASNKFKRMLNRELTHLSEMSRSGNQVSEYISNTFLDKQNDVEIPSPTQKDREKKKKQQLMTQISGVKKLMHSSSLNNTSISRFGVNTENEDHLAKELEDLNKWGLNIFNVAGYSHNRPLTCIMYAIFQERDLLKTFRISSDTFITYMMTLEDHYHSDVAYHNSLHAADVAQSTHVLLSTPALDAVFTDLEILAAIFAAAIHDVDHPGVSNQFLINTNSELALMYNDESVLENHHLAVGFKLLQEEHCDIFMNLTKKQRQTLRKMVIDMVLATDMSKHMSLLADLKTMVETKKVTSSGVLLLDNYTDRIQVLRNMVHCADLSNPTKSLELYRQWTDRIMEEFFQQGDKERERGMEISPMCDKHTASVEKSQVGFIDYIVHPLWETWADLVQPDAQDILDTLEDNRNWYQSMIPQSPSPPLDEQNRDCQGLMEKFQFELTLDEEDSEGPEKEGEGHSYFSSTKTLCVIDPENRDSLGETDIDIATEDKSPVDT
How it was run: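 Live HEK293 cells with a modified cyclic nucleotide-gated (CNG) channel report intracellular cAMP via membrane-potential dye fluorescence (ex 535/em 590 nm). Endogenous PDE-IV was targeted. Compounds were tested at up to 22.9 uM final; RO 20-1724 100 uM served as control.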

c1cc2c(cc1C(N1CCNCC1)N1CCNCC1)OCO2
inactive: Potency [1] > 11.4 µM | activity change, negative = inhibition [2] 1.84% | activity change, negative = inhibition [3] -3% [at 2.29 µM] | activity change, negative = inhibition [4] 8.42% | activity, negative = inhibition [5] -2.48% | Potency [6] > 46 µM | Potency [7] > 9.22 µM | Potency [8] | Potency [9]

NCC(=O)N[C@H](CO)C(=O)O (HELM PEPTIDE1{G.[dS]}$$$$V2.0)
inactive: Potency [1] > 11.4 µM | activity change, negative = inhibition [2] 12.3% | Potency [3] | activity change, negative = inhibition [4] -7.28% | activity, negative = inhibition [5] 10.1% | Potency [6] > 46 µM | Potency [7] > 9.22 µM | Potency [8] | Potency [9]

O=C(O)Cc1cccnc1
inactive: Potency [1] > 11.4 µM | activity change, negative = inhibition [2] 8.81% | Potency [3] | activity change, negative = inhibition [4] 15.8% | activity, negative = inhibition [5] 3.03% | Potency [6] > 46 µM | Potency [7] > 9.22 µM | Potency [8] | Potency [9]

CC(C)[C@]1(Cl)CC[C@@H]2[C@]3(C)CCC[C@@](C)(C(=O)O)[C@H]3C[C@H](Cl)[C@@]2(Cl)[C@H]1Cl
inactive: Potency [1] > 11.4 µM | activity change, negative = inhibition [2] -2.07% | Potency [3] | activity change, negative = inhibition [4] 0.923% | activity, negative = inhibition [5] 0.27% | Potency [6] > 46 µM | Potency [7] > 9.22 µM | Potency [8] | Potency [9]

O=C(O)c1ccc([N+]2=Cn3c(nc4ccccc43)C2)cc1
active: Potency [3] 5.01 µM
inactive: Potency [1] > 11.4 µM | activity change, negative = inhibition [2] -0.795% | activity change, negative = inhibition [4] 9.31% | activity, negative = inhibition [5] 0.556% | Potency [6] > 46 µM | Potency [7] > 9.22 µM | Potency [8] | Potency [9]

O=C(O)CC[C@]1(C(=O)O)CCC(=O)c2ccccc21
inactive: Potency [1] > 11.4 µM | activity change, negative = inhibition [2] 11.8% | Potency [3] | activity change, negative = inhibition [4] 4.42% | activity, negative = inhibition [5] 2.44% | Potency [6] > 46 µM | Potency [7] > 9.22 µM | Potency [8] | Potency [9]

Cc1cc([N+](=O)[O-])c(C)c(Br)c1C
active: Potency [3] 1 µM
inactive: Potency [1] > 11.4 µM | activity change, negative = inhibition [2] 3.15% | activity change, negative = inhibition [4] -7.3% | activity, negative = inhibition [5] 6.97% | Potency [6] > 46 µM | Potency [7] > 9.22 µM | Potency [8] | Potency [9]

O=C1Nc2ccccc2C1=Nc1cccc2ncccc12
active: Potency [3] 3.98 µM
inactive: Potency [1] > 11.4 µM | activity change, negative = inhibition [2] 5.64% | activity change, negative = inhibition [4] -3.54% | activity, negative = inhibition [5] 2.41% | Potency [6] > 46 µM | Potency [7] > 9.22 µM | Potency [8] | Potency [9]

Cn1c(=O)c2[nH]c(CCC(=O)O)nc2n(C)c1=O
inactive: Potency [1] > 11.4 µM | activity change, negative = inhibition [2] 0.0396% | Potency [3] | activity change, negative = inhibition [4] 10.1% | activity, negative = inhibition [5] -0.184% | Potency [6] > 46 µM | Potency [7] > 9.22 µM | Potency [8] | Potency [9]

NC(N)=N/N=C\c1ccc(O)c(C(=O)O)c1
inactive: Potency [1] > 11.4 µM | activity change, negative = inhibition [2] 12.8% | activity change, negative = inhibition [3] -11.9% [at 2.29 µM] | activity change, negative = inhibition [4] 14.8% | activity, negative = inhibition [5] -1.78% | Potency [6] > 46 µM | Potency [7] > 9.22 µM | Potency [8] | Potency [9]

Cc1cc2sc(C)[n+](CCCOS(=O)(=O)O)c2cc1C
inactive: Potency [1] > 11.4 µM | activity change, negative = inhibition [2] -5.1% | Potency [3] | activity change, negative = inhibition [4] 7.47% | activity, negative = inhibition [5] 1% | Potency [6] > 46 µM | Potency [7] > 9.22 µM | Potency [8] | Potency [9]

Cc1cc(Cc2c(C)c(C)c(Cc3cc(C)cc(C(C)(C)C)c3O)c(C)c2C)c(O)c(C(C)(C)C)c1
inactive: Potency [1] > 11.4 µM | activity change, negative = inhibition [2] -8.57% | activity change, negative = inhibition [3] 5% [at 2.29 µM] | activity change, negative = inhibition [4] 14.4% | activity, negative = inhibition [5] 6.62% | Potency [6] > 46 µM | Potency [7] > 9.22 µM | Potency [8] | Potency [9]

OCCNc1ncnc2c1ncn2[C@@H]1O[C@@H](CO)[C@H](O)[C@@H]1O
inactive: Potency [1] > 11.4 µM | activity change, negative = inhibition [2] 3.21% | Potency [3] | activity change, negative = inhibition [4] 9.99% | activity, negative = inhibition [5] 25.8% | Potency [6] > 46 µM | Potency [7] > 9.22 µM | Potency [8] | Potency [9]

c1cncc(CNc2ncn[nH]2)c1
inactive: Potency [1] > 11.4 µM | activity change, negative = inhibition [2] 12.7% | Potency [3] | activity change, negative = inhibition [4] 15.3% | activity, negative = inhibition [5] -1.59% | Potency [6] > 46 µM | Potency [7] > 9.22 µM | Potency [8] | Potency [9]

NC(Cc1ccccc1)=NCC(=O)O
inactive: Potency [1] > 11.4 µM | activity change, negative = inhibition [2] 2% | Potency [3] | activity change, negative = inhibition [4] -0.213% | activity, negative = inhibition [5] -4.46% | Potency [6] > 46 µM | Potency [7] > 9.22 µM | Potency [8] | Potency [9]

Nc1ccccc1CCCC(=O)O
inactive: Potency [1] > 11.4 µM | activity change, negative = inhibition [2] -5.22% | Potency [3] | activity change, negative = inhibition [4] 0.568% | activity, negative = inhibition [5] 4.31% | Potency [6] > 46 µM | Potency [7] > 9.22 µM | Potency [8] | Potency [9]
